Hits are enriched below; roughly 2.9% of the tested compounds scored in any of these assays.
FXN GAA850 act: activators of GAA850 frataxin (FXN) promoter. AID 540364. activation, % at 6 µM. 0.56% of 360,000 active. HEK293 lucGAA850 FXN promoter luciferase reporter, 24 h; percent of 10 µM SAHA response;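 active = activation above the average of all compounds screened plus 3 SD, cutoff fixed separately per campaign, cut at about 7.5% in these data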
KLK7 zymogen act: activators of human kallikrein-7 zymogen. P49862. purified proKLK7, EDANS-DABCYL substrate fluorescence; 100% is mature enzyme control, 0% vehicle. activation, % at 7 µM. 0.9% of 370,000 active. AID 652039;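 active = activation above the mean of all tested compounds plus 3 SD, computed per campaign excluding outliers beyond control limits, cut at about 13% in these data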
Target sequence (P49862 whole entry, looked up): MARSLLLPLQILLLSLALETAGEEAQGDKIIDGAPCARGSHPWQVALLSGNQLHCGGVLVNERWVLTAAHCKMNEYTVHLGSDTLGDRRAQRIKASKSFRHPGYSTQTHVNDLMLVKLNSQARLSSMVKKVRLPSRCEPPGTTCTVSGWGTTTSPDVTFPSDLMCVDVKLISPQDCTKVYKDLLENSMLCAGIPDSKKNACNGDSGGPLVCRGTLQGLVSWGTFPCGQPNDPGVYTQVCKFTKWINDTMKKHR
FAS TE block: FAS thioesterase (human) inhibition; recombinant FAS-TE, OMFH fluorogenic substrate, fluorescence endpoint; inhibition, % at 15 µM; 0.67% of 360,000 active; AID 602261;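 active = compounds whose normalised, plate-corrected inhibition of enzyme fluorescence in the single-dose primary screen is 50% or more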
SMARCA2 act: increases SMARCA2 function in MMTV reporter cells. MG213 cells, MMTV-luciferase reporter, dexamethasone, overnight. activation, % at 9.1 µM. 1% of 370,000 active; in the data active = activation above about 7.8%
SMARCA2 act conf: SMARCA2 activation, confirmation screen | shares compounds with SMARCA2 act | 30% of 3,500 active | activation, % at 9.1 µM | MG213 cells, MMTV-luciferase with dexamethasone, luminescence, overnight; MG213 cells expressing E1A, Rb sequestered; DMSO wells 0%, reference activator 100%;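 active = activation above its plate's cutoff, the mean activation of tested wells plus 3 SD, cut at about 7.9% in these data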
GAL4-VP16 Luc: activates GAL4-VP16 luciferase, flagging SMARCA2 activator hits | 41% of 3,500 active | activation, % at 9.1 µM | shares compounds with SMARCA2 act | HEK293 GAL4-VP16 pG5luc reporter, luciferase luminescence; scaled: DMSO wells 0%, SAHA wells 100%;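 active = activation above the solvent-only control well mean plus 3 SD, averaged across control plates, cut at about 5.2% in these data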
Hits are given with their value; i = inactive; nt = no result shown.

SMILES	FXN GAA850 act	KLK7 zymogen act	FAS TE block	SMARCA2 act	SMARCA2 act conf	GAL4-VP16 Luc
CCOC(=O)c1cc(-c2ccccc2)n(CCC(=O)N2CCN(c3ccc(OC)cc3)CC2)c1C	i	i	i	i	nt	nt
Cc1cccc(NC(=O)Nc2nnc(N3CCCCC3C)s2)c1C (centres undefined)	i	i	i	8.0	i	i
COc1ccc(-c2nc(N)ncc2-c2ccc(OC)c(OC)c2)c(O)c1	i	i	i	8.1	i	i
CCOC(=O)C1CCCCN1Cc1cccc(F)c1 (centres undefined)	i	i	i	8.8	i	i
CC(Oc1ccc([N+](=O)[O-])cc1Cl)C(=O)Nc1ccc(C(N)=O)cc1 (centres undefined)	i	i	i	i	nt	nt
CCc1ccc(OCC(=O)Nc2ncn[nH]2)cc1	i	i	i	8.1	11	8.7
Nc1ccc2cc3ccc(N)cc3nc2c1	nt	i	nt	43	i	i
COc1ccc(/C=C/C(=O)NC(=S)Nc2ccc(S(=O)(=O)Nc3nccnc3OC)cc2)cc1	i	i	i	13	i	i
Cc1ccccc1-n1c(C)nnc1SCC(=O)NNC(=O)c1ccccc1	i	i	i	8.0	i	i
CC(=O)C1=C(C)NC(SCC(=O)c2ccc(Cl)c(Cl)c2)=C(C#N)C1c1ccco1 (centres undefined)	i	i	i	8.6	i	i
O=C(OCCc1ccccn1)c1cccc([N+](=O)[O-])c1	i	i	i	8.2	i	i
CCN=c1sc(C(=O)OC)cc(=O)n1CC	i	i	i	10.6	8.6	i
Oc1ccc(-c2csc(Nc3ccc4c(c3)OCO4)n2)c(O)c1	i	i	i	i	nt	nt
CN(Cc1ccccc1)C(=O)CN1C(=O)NC2(CCCCCCC2)C1=O	i	i	i	i	nt	nt
CCOC(=O)C1=C(C)N=c2s/c(=C/c3ccc(OCC(=O)O)cc3)c(=O)n2C1c1cc(OC)c(OC)c(OC)c1 (centres undefined)	i	i	i	9.1	i	i
CN(Cc1ccccc1)C(=O)c1cccc(NC(=O)Cc2ccc(NC(=O)C3CCN(C(=O)CCc4ccccc4)CC3)cc2)c1	i	i	i	i	nt	nt
NS(=O)(=O)c1ccc2nc(NC(=O)c3ccc(Br)o3)sc2c1	i	i	i	8.3	i	i
Cc1ccc(C(=O)/C=C2\NCCNC2=O)cc1	i	i	i	12	12	15
COc1ccc(CNC(=O)c2ccc(C(C)C)cc2)cc1	i	i	i	11	i	17
O=C(NCc1ccc(Cl)cc1)C(=O)N/N=C/c1ccc(Br)cc1	i	i	i	i	nt	nt
OCc1cn(-c2ccccc2)nc1-c1cc2ccccc2o1	i	i	i	11.5	i	8.6
CCCCOc1ccc(/C=N/NC(=O)c2nnn(-c3nonc3N)c2CN2CCCCCC2)cc1	i	i	i	i	nt	nt
CCCNC(=O)c1ccc(N2CCC3(CC2)CC(c2ccccc2)=NO3)c(NC(=O)c2cccc(OC)c2)c1	i	i	i	i	nt	nt
CN(C)c1ncc(C2=C(Cl)C(=O)C(N3CCCC3)=C(Cl)C2=O)s1	i	i	i	i	nt	nt
CCc1nnc(NC(=O)CSc2ccc(-c3nc4ccc(C)cc4[nH]3)cn2)s1	i	i	i	8.7	8.4	11.7
SMILES	FXN GAA850 act	KLK7 zymogen act	FAS TE block	SMARCA2 act	SMARCA2 act conf	GAL4-VP16 Luc
CCCCn1c(=NC(=O)c2cccnc2)c(C#N)cc2c(=O)n3cccc(C)c3nc21	i	i	i	i	nt	nt
CCOc1ccccc1N1CCN(C(=S)NCc2ccco2)CC1	i	i	i	8.1	i	i
COc1cc(/C(C)=N/Nc2ccc(C(=O)O)cc2)cc(OC)c1OC	i	i	i	i	nt	nt
CC1=CC2=NC(=O)/C(=C\c3cc(C)n(-c4cccc(Cl)c4)c3C)C(=N)N2O1	i	i	i	9.1	i	i
CC(NC(=O)COC(=O)c1cccnc1Cl)C12CC3CC(CC(C3)C1)C2 (centres undefined)	i	i	i	i	nt	nt
CCCC(c1nnnn1CCOC)N1CCN(C(=O)c2ccco2)CC1 (centres undefined)	i	i	i	i	nt	nt
COC(=O)c1ccc(-c2nc(-c3cccs3)no2)cc1	i	i	i	11	i	8.1
CCS(=O)(=O)c1ncc(Cl)c(C(=O)Nc2ccccc2OC)n1	i	i	i	i	nt	nt
Cc1cc(SCC(=O)c2ccccc2)nc(=O)[nH]1	i	i	i	i	nt	nt
O=C(Nc1ccc(N2CCOCC2)nc1)c1ccccc1Cl	i	i	i	9.6	i	i
CC(C)CCNC(=O)CN(Cc1ccc(F)cc1)C(=O)CCC(=O)Nc1ccccn1	i	i	i	i	nt	nt
O=C(CSc1nnc(NC2CC2)s1)c1ccc[nH]1	i	i	i	12	10	7.3
Cc1onc(-c2ccccc2)c1C(=O)NCc1ccc(Cl)cc1	i	i	i	i	nt	nt
CCCC(NC(=O)COc1cc2c(c3oc(=O)c(C)c(C)c13)CCC(C)(C)O2)C(=O)O (centres undefined)	i	i	i	i	nt	nt
CCOC(=O)c1cccc(NC(=O)c2cncc(Br)c2)c1	i	i	i	9.0	i	i
Clc1cc(Cl)cc(CN2CCN(c3ncc(Cc4ccccc4)cn3)CC2)c1	nt	i	nt	i	nt	nt
Nc1ncnc2c1ncn2[C@@H]1O[C@H](CO)C[C@H]1O	i	i	i	i	nt	nt
CCC(C(=O)n1cccc1C#N)c1ccccc1C (centres undefined)	i	i	i	i	nt	nt
COc1ccc2c(c1)CC/C(=C/c1ccco1)C2=O	i	i	i	19.6	i	12.3
COc1ccc(C(=O)N[C@H](C(=O)Nc2nc3ccccc3[nH]2)C(C)C)cc1	i	i	i	13	12	15
CCOC(=O)c1c(-c2ccc(F)cc2)csc1/N=C/N(C)C	i	i	i	i	nt	nt
S=c1[nH]ncn1/N=C/c1ccc(N2CCOCC2)cc1	i	i	i	9.2	9.2	11
O=S(=O)(NOCc1ccc(Cl)cc1)c1ccc(Cl)cc1	i	i	i	i	nt	nt
CCCC(=O)Nc1cc(-c2cn3cccnc3n2)ccc1OC	i	i	i	i	nt	nt
CC(/C=N/NC(=O)NC1CCCCC1)=C\c1ccccc1	i	i	i	i	nt	nt
SMILES	FXN GAA850 act	KLK7 zymogen act	FAS TE block	SMARCA2 act	SMARCA2 act conf	GAL4-VP16 Luc
CCCCc1c(-c2ccccc2OC)ncn1Cc1cccc(F)c1	nt	i	nt	i	nt	nt
O=C(O)c1cccc(NC2=Nc3cccc4cccc2c34)c1	i	i	i	9.9	10.4	9.4
CC(C(=O)N1CCN(Cc2ccccc2)CC1)c1ccc([N+](=O)[O-])cc1 (centres undefined)	i	i	i	i	nt	nt
NC(=O)c1c(NC(=O)c2ccncc2)sc2c1CCCC2	i	i	i	i	nt	nt
O=C(NN1C(=O)C2C3c4ccccc4C(c4ccccc43)C2C1=O)c1ccc(Cl)cc1 (centres undefined)	i	i	i	i	nt	nt
Cc1cc2oc(C(=O)Nc3nonc3C)c(C)c2cc1C	i	i	i	8.9	i	11
CCc1ccc(-n2cc(-c3ccc([N+](=O)[O-])cc3)[nH]c2=S)cc1	i	i	i	i	nt	nt
COc1cc2c(cc1OC)C1=C(C#N)CCC(=NC(=O)c3ccco3)N1CC2	i	i	i	i	nt	nt
COc1ccccc1NC(=O)COC(=O)c1ccc2c(c1)nc(C)n2-c1ccccc1	i	i	i	i	nt	nt
O=C(c1cc2c(c(-c3cccc(-c4ccncc4)c3)n1)[C@@H](CCO)N(C(=O)c1ccc3c(c1)OCO3)C2)N1CCOCC1	nt	i	i	8.1	9.2	i
CN(C)Cc1cc(O)c(CN(C)C)cc1O	i	i	i	8.0	i	i
CCC(=O)N1CCC1(C)C(=O)Nc1cc(-c2ccccc2)nn1C (centres undefined)	i	i	i	10	i	7.4
COc1cc(/C=C2/SC(=S)N(CC(=O)NC(C)(C)C)C2=O)cc(OC)c1OC	i	i	i	8.0	i	i

Source: PubChem
